Measurements reported in the supplement of paper PMC10849652.
Of roughly 8,800 targets only a part is listed; those with a hit were picked by preference. About 0.5% of all pairs of compound and target were hits. A number with no mark means an inactive call.

Tests used:
Test in all cases: log2 fold change, soluble protein after heating vs DMSO (PISA); higher = thermal stabilisation; K562 lysate, 10 uM; active = over 0.2 and 3.5 SD of the protein, either way, in both replicates (recomputed)
[1] = compound: NCC(=O)Nc1ccc(-n2nc(C(F)(F)F)cc2-c2ccc3c(ccc4ccccc43)c2)cc1
Procedure, shortened: (§1)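 Dounce homogenisation of K562 pellets in PBS pH 7.4 with 1 mM MgCl2 produced a crude extract, used at 1 mg/mL protein. Exposure to 10 μM compound lasted 30 min, and aliquots were then heated for 3 min across 48°C-58°C, pooled and brought to 0.5% NP-40 at 4°C. The supernatant after 21,000xg for 90 min was quantified by TMTpro 16plex LC-MS/MS with channel sums equalised. Duplicate values are given as log-two fold change in thermal stability relative to solvent controls.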

vorinostat = compound: O=C(CCCCCCC(=O)Nc1ccccc1)NO [vorinostat]
Procedure, shortened: as §1

silmitasertib = compound: O=C(O)c1ccc2c(c1)nc(Nc1cccc(Cl)c1)c1ccncc12 [silmitasertib]
Procedure, shortened: as §1

[2] = compound: O=C1NC(=O)C(c2cnc3ccccn23)=C1c1cn2c3c(cc(F)cc13)CN(C(=O)N1CCCCC1)CC2
Procedure, shortened: as §1

entospletinib = compound: c1cn2cc(-c3ccc4cn[nH]c4c3)nc(Nc3ccc(N4CCOCC4)cc3)c2n1 [entospletinib]
Procedure, shortened: as §1

Chain of UniProt P35250 (P35250 whole entry, looked up): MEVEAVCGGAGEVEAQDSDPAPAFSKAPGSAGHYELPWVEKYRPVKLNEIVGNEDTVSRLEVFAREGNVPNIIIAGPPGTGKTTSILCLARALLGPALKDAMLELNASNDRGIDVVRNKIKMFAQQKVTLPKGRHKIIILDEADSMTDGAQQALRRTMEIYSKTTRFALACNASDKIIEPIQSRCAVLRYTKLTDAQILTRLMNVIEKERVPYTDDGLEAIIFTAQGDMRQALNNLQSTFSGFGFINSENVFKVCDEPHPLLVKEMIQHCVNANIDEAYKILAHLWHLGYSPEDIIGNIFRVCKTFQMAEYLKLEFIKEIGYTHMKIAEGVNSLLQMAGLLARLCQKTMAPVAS
Chain of UniProt Q8WZA2 (Q8WZA2 whole entry, looked up): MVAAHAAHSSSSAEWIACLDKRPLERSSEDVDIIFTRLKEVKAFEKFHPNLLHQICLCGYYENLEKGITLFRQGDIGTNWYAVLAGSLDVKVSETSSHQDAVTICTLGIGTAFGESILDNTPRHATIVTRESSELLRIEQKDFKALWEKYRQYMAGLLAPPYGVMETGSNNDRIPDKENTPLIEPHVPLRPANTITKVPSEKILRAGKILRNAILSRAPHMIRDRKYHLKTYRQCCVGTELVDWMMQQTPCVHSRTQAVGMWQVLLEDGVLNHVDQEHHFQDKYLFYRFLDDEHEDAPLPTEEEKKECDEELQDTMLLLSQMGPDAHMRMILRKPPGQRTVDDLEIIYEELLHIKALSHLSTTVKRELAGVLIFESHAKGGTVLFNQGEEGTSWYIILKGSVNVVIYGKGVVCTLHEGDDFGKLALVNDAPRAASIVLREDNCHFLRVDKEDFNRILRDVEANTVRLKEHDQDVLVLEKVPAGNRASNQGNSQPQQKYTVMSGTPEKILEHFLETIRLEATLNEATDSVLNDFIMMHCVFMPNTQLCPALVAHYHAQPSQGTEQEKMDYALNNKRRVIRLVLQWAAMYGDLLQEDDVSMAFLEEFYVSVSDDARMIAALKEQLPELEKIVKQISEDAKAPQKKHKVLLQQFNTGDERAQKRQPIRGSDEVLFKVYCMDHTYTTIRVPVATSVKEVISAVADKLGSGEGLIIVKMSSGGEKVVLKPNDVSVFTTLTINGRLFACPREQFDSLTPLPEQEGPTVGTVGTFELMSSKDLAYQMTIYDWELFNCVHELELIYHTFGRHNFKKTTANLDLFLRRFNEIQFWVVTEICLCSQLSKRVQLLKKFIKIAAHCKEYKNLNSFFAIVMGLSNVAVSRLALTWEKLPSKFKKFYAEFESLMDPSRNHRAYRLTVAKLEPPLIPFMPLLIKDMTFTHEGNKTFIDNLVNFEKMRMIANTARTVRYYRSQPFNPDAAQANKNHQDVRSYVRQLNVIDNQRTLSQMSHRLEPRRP
Chain of UniProt Q6NUM9 (Q6NUM9 whole entry, looked up): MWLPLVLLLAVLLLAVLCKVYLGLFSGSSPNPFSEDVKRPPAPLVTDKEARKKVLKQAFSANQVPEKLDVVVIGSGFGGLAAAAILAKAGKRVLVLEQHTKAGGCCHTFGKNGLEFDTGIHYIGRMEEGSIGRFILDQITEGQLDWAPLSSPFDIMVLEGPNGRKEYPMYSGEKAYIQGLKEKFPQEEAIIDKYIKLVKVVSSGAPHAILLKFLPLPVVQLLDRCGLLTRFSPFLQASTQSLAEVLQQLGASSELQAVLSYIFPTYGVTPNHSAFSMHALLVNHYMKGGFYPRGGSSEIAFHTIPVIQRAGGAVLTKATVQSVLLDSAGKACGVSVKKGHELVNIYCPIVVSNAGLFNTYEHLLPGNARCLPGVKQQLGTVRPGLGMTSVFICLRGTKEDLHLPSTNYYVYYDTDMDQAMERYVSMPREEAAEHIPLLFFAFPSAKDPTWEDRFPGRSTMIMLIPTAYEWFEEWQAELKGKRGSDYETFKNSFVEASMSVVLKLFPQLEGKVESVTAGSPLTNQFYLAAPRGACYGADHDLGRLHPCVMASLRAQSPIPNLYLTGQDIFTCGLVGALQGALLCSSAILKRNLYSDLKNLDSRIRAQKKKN
Chain of UniProt P35249 (P35249 whole entry, looked up): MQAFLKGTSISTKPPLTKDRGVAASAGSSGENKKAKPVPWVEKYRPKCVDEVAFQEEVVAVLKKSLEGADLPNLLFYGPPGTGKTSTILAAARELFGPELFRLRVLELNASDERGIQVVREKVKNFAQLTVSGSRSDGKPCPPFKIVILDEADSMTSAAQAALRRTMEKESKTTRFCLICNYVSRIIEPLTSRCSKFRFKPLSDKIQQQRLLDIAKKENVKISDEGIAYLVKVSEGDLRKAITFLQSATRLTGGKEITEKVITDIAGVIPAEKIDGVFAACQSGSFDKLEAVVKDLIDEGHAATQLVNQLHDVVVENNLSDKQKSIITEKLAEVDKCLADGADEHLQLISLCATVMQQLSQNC
Chain of UniProt P11233 (P11233 whole entry, looked up): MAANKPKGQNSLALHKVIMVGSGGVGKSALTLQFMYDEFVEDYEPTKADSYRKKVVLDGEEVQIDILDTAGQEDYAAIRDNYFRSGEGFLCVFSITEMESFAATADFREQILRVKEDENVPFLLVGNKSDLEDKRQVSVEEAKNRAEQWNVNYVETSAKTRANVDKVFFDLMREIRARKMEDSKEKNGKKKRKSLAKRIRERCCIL
Chain of UniProt Q05823 (Q05823 whole entry, looked up): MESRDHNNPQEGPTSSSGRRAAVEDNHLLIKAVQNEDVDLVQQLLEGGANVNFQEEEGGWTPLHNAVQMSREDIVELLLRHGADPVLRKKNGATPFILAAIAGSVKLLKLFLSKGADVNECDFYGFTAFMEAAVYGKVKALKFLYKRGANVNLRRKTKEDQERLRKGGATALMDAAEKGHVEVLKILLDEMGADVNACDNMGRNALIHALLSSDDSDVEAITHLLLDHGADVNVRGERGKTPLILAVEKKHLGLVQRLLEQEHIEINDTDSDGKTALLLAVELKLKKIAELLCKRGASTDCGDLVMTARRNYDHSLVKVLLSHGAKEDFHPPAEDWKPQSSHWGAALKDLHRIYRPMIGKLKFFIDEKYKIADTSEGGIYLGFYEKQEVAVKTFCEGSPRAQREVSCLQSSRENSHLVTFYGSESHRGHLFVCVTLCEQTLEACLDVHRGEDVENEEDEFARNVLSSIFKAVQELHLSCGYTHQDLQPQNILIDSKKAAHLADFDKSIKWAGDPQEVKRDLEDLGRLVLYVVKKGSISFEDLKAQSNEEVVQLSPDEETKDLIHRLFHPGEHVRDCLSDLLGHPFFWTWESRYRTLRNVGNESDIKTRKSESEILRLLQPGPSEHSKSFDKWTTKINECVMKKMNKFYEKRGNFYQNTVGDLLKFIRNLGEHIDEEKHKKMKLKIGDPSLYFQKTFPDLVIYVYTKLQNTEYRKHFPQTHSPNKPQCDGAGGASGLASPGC
Chain of UniProt P23921 (P23921 whole entry, looked up): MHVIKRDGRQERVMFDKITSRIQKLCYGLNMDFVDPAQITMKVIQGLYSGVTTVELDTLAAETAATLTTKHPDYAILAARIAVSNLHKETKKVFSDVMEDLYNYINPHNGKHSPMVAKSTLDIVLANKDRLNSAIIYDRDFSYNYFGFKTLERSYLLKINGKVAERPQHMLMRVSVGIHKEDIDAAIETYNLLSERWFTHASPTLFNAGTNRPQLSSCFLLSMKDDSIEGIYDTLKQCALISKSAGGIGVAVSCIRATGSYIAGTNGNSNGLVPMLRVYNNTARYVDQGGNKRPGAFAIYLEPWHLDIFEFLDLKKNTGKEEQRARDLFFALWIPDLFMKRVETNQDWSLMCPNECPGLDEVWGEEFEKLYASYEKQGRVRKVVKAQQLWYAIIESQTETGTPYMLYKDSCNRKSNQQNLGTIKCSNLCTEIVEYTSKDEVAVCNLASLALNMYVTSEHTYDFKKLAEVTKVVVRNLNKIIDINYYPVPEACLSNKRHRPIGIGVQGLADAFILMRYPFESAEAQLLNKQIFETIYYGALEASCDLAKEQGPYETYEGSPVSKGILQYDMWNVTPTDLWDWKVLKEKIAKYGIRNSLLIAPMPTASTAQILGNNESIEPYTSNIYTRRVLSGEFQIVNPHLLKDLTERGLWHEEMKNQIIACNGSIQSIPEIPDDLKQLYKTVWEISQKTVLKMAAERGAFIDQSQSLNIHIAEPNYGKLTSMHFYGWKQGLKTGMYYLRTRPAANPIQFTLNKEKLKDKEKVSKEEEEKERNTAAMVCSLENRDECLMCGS
Chain of UniProt Q92930 (Q92930 whole entry, looked up): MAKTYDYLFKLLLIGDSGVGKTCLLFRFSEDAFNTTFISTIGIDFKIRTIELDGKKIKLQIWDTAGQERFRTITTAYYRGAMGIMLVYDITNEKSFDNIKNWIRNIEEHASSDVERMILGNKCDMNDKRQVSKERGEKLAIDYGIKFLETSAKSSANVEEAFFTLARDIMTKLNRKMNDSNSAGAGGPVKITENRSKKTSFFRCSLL
Chain of UniProt P61586 (P61586 whole entry, looked up): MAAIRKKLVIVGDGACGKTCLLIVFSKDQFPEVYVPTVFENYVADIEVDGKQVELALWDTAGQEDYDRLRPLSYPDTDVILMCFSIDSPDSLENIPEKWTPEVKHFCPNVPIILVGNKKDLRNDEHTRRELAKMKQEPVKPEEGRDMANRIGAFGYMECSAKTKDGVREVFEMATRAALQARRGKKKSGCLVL
Chain of UniProt P53805 (P53805 whole entry, looked up): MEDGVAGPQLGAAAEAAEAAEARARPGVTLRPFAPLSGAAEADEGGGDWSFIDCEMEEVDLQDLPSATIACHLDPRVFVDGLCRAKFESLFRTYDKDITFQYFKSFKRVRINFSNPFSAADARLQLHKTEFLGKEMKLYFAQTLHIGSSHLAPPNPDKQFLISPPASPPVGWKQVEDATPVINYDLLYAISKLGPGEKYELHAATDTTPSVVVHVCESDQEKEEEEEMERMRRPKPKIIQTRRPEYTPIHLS
Chain of UniProt Q96E14 (Q96E14 whole entry, looked up): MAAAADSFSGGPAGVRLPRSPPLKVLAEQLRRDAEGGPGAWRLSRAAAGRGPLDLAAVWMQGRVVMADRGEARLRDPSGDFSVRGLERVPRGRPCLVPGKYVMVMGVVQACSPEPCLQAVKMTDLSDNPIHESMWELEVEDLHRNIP

Target | log2 fold change [1] | log2 fold change (vorinostat) | log2 fold change (silmitasertib) | log2 fold change [2] | log2 fold change (entospletinib)
RECQL4 (UniProt O94761) | -0.003 | -0.044 | 0.019 | 0.022 | -0.023
RNF170 (UniProt Q96K19) | -0.003 | 0.004 | 0.169 |  | 
RETSAT (UniProt Q6NUM9) | -0.087 | 0.17 | -0.016 | 0.058 | 0.036
SDHA (UniProt P31040) | 0.007 | 0.058 | -0.014 | -0.028 | -0.006
RRM1 (UniProt P23921) | 0.011 | -0.227 (active) | 0.027 | -0.003 | -0.013
REEP6 (UniProt Q96HR9) | -0.031 | 0.068 | -0.083 | -0.028 | -0.059
RALA (UniProt P11233) | 0.031 | 0.129 | -0.062 | 0 | -0.006
REL isoform 2 (UniProt Q04864) | -0.052 | -0.351 (active) | 0.07 | -0.004 | 0.019
RMC1 (UniProt Q96DM3) | 0.008 | -0.391 (active) | 0.017 | -0.013 | 0.037
RFWD3 (UniProt Q6PCD5) | 0.089 | -0.444 (active) | 0.061 | -0.027 | 0.043
RNF149 (UniProt Q8NC42) | 0.036 | 0.098 | 0.013 | 0.015 | 
RAB27A (UniProt P51159) | -0.033 | -0.08 | 0.066 | -0.009 | 0.023
RTN4IP1 (UniProt Q8WWV3) | -0.1 | -0.338 (active) | 0.165 | 0.054 | -0.01
RABGGTB (UniProt P53611) | -0.058 | -0.286 (active) | 0.006 | -0.005 | -0.044
SERINC3 (UniProt Q13530) | -0.027 | 0.019 | -0.012 | 0.017 | 0.024
RECQL5 (UniProt O94762) | -0.063 | -0.307 (active) | -0.094 | 0.03 | 0.024
RAB8B (UniProt Q92930) | -0.022 | 0.135 | -0.025 | 0 | -0.021
RAB3IL1 (UniProt E9PK89) | 0.016 | -0.614 (active) | 0.011 | 0.079 | -0.158
RPAP1 (UniProt Q9BWH6) | 0.006 | -0.232 (active) | 0 | 0.015 | -0.025
RBBP8 isoform 2 (UniProt Q99708) | -0.035 | 0.076 | -0.13 | -0.028 | -0.002
RPL31 (UniProt P62899) | 0.003 | 0.126 | 0.007 | 0.06 | 0.021
RAP1GAP isoform 4 (UniProt P47736) | -0.058 | -0.419 (active) | -0.035 | 0.022 | -0.012
RMI2 (UniProt Q96E14) | -0.008 | -0.586 (active) | 0.092 | 0.041 | -0.01
RFC2 (UniProt P35250) | -0.027 | -0.506 (active) | 0.043 | -0.017 | 0.004
RASA2 (UniProt Q15283) | -0.007 | -0.275 (active) | 0.021 | -0.006 | 0.023
RPTOR (UniProt Q8N122) | 0.002 | -0.337 (active) | 0.048 | 0.012 | -0.01
S100A6 (UniProt P06703) | 0.064 | 0.136 | -0.036 | -0.071 | -0.005

Target | log2 fold change [1] | log2 fold change (vorinostat) | log2 fold change (silmitasertib) | log2 fold change [2] | log2 fold change (entospletinib)
SEC13 isoform 3 (UniProt P55735) | -0.01 | -0.115 | 0.021 | -0.045 | -0.001
SELENOK (UniProt Q9Y6D0) | -0.192 |  |  |  | 
RXRB isoform 3 (UniProt P28702) | 0.067 | -0.757 (active) | 0.168 | 0.07 | 0.006
RDH10 (UniProt Q8IZV5) | -0.038 | -0.007 | 0.006 | -0.042 | 0.162
RBM4 (UniProt Q9BWF3) | -0.04 | -0.172 | 0.035 | -0.097 | 0.001
RNF168 (UniProt Q8IYW5) | 0.056 | -0.313 | 0.025 | -0.046 | 0.042
RINT1 (UniProt Q6NUQ1) | 0.078 | -0.321 (active) | 0.038 | 0.034 | -0.089
RAP1B (UniProt F5GZG1) | -0.051 | -0.054 | -0.004 | -0.099 | -0.026
SAMD4A (UniProt Q9UPU9) | -0.038 | -0.647 (active) | 0.027 | 0.014 | -0.053
RFC4 (UniProt P35249) | 0.013 | -0.423 (active) | 0.033 | 0.008 | 0.006
RCAN1 (UniProt P53805) | 0.082 | -0.197 | 0.02 | 0.02 | 0.031
RAD50 isoform 2 (UniProt Q92878) | -0.005 | -0.458 (active) | 0.024 | -0.009 | -0.003
RNF113A (UniProt O15541) | 0.009 | -0.02 | -0.03 | -0.004 | 0.02
RNASEL (UniProt Q05823) | -0.005 | -0.298 (active) | 0.055 | -0.021 | -0.023
RPL28 (UniProt P46779) | 0.012 | 0.033 | 0.008 | 0.043 | 0.007
SDHC (UniProt Q99643) | -0.046 | -0.196 | 0.048 | -0.071 | 0.088
RHAG (UniProt Q02094) | 0.031 | -0.026 | 0.153 | 0.015 | -0.03
SEMA4G isoform 2 (UniProt Q9NTN9) | 0.078 | -0.513 (active) | 0.172 | 0.103 | -0.09
RAPGEF4 (UniProt Q8WZA2) | 0.219 | 0.143 | -0.09 | 0.353 | 0.014
RHOA (UniProt P61586) | 0.03 | 0.064 | -0.009 | 0 | 0.022
RCOR1 (UniProt Q9UKL0) | 0.034 | -0.184 | -0.014 | -0.011 | 0.009
RNASEH2B (UniProt Q5TBB1) | -0.016 | -0.377 (active) | 0.054 | -0.064 | 0.011
RDH11 (UniProt Q8TC12) | 0.008 | 0.038 | 0.022 | -0.047 | 0.014
SCD (UniProt O00767) | -0.045 | 0.021 | -0.057 | -0.028 | 0.017
RNPS1 (UniProt Q15287) | -0.014 | 0.02 | -0.093 | -0.012 | 0.009
SASS6 (UniProt Q6UVJ0) | 0.015 | -0.381 (active) | 0.012 | 0.021 | 0.003
RPN2 (UniProt P04844) | -0.007 | 0.118 | 0.008 | -0.04 | -0.009
